Results published in PubChem BioAssay (NCI).
About 83,000 compounds went through this panel and 20% of them were active in at least one assay; those are over-represented in the sample as a whole.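 Values shown are percent growth following 48 h exposure of cells in 96-well plates to a single concentration of compound; below 10 was considered active.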 Calls of active or inactive are those of the source.

How the values were obtained:
Assay in all cases: NCI-60 one-dose screen, 48 h (100 = growth as untreated, 0 = no growth, -100 = all killed)
Settings in all cases: 10 µM unless noted
DU-145 prostate = tested on: DU-145 prostate
K-562 leukemia = tested on: K-562 leukemia
MALME-3M melanoma = tested on: MALME-3M melanoma
MDA-MB-231 breast = tested on: MDA-MB-231 breast
RXF 393 renal = tested on: RXF 393 renal
SF-268 CNS = tested on: SF-268 CNS
SF-295 CNS = tested on: SF-295 CNS
SF-539 CNS = tested on: SF-539 CNS
UACC-257 melanoma = tested on: UACC-257 melanoma
M14 melanoma = tested on: M14 melanoma

Compound	growth (DU-145 prostate)	growth (K-562 leukemia)	growth (MALME-3M melanoma)	growth (MDA-MB-231 breast)	growth (RXF 393 renal)	growth (SF-268 CNS)	growth (SF-295 CNS)	growth (SF-539 CNS)	growth (UACC-257 melanoma)	growth (M14 melanoma)
O=S(=O)(Nc1cc(F)cc(Cl)c1)c1ccc(-c2cnc(C3CC3)o2)cc1	35.6% (inactive)	17.1% (inactive)	52.1% (inactive)	42.7% (inactive)	14.8% (inactive)	59.5% (inactive)	22.4% (inactive)	5.3% (active)	62.9% (inactive)	25.2% (inactive)
COc1ccc2c(c1OC)CO[C@@H]2[C@H]1c2c(cc3c(c2OC)OCO3)CCN1S(=O)(=O)c1cn(C)cn1	11.1% (inactive)	10.7% (inactive)	45.6% (inactive)	30.4% (inactive)	-27.9% (active)	40.8% (inactive)	14.5% (inactive)	-14.2% (active)	56.2% (inactive)	3.48% (active)
CCCNc1nc2ccccc2c2c1S(=O)(=O)c1ccc(Cl)cc1C2=O	19.4% (inactive)	8.48% (active)	21.9% (inactive)	-0.717% (active)	12% (inactive)	20.4% (inactive)	15.8% (inactive)	6.35% (active)	17.8% (inactive)	5.71% (active)
O=CN1N=C(c2cccc(Nc3ccnc4cc(Cl)ccc34)c2)CC1c1ccccc1 (stereo not given)	6.74% (active)	18.3% (inactive)	53.2% (inactive)	7.27% (active)	-5.98% (active)	36.9% (inactive)	2.56% (active)	-7.47% (active)	66.9% (inactive)	23.6% (inactive)
O=C(OC(CO)C(=O)NC12CC3CC(CC(C3)C1)C2)c1ccc(Cl)cc1 (stereo not given)	103% (inactive)	95.5% (inactive)	104% (inactive)	105% (inactive)	103% (inactive)	104% (inactive)	100% (inactive)	96% (inactive)	100% (inactive)	97.6% (inactive)
Cc1[nH]c(C(=O)Nc2ccc(C(=O)N3CCN(c4cc5c(cc4F)c(=O)c(C(=O)O)cn5C4CC4)CC3)cc2OC(C)C)c(Cl)c1Cl	87.2% (inactive)	56.4% (inactive)	89% (inactive)	80.3% (inactive)	82.4% (inactive)	78.1% (inactive)	81.4% (inactive)	75.3% (inactive)	82.5% (inactive)	73.2% (inactive)
O=C(CSc1nc2ccc([N+](=O)[O-])cc2[nH]1)Nc1ccc([N+](=O)[O-])cc1	31.6% (inactive)	14.3% (inactive)	1.83% (active)	33.3% (inactive)	29% (inactive)	27% (inactive)	21.2% (inactive)	41.5% (inactive)	9.35% (active)	24.5% (inactive)
C#CCOC(=O)/C=C/c1cn(-c2ccccc2)nc1-c1ccc(OC)cc1	95.1% (inactive)	16.8% (inactive)	107% (inactive)	57.1% (inactive)	73.7% (inactive)	87.9% (inactive)	94.1% (inactive)	89.4% (inactive)	87.5% (inactive)	98.8% (inactive)
[O-]/[N+](=C\c1ccc(-n2cc(Cc3ccccc3Cc3cn(-c4ccc(/C=[N+](/[O-])c5ccccc5)cc4)nn3)nn2)cc1)c1ccccc1	106% (inactive)	86.6% (inactive)	102% (inactive)	103% (inactive)	116% (inactive)	92.8% (inactive)	99.5% (inactive)	92.2% (inactive)	108% (inactive)	101% (inactive)
Cc1ccc2c(n1)C(=O)C(Br)=C(CC(C)C)C2=O	109% (inactive)	33.8% (inactive)	99.7% (inactive)	91.4% (inactive)	102% (inactive)	96.2% (inactive)	102% (inactive)	97.7% (inactive)	85.1% (inactive)	102% (inactive)
S=c1sc2c(Cl)nc(-c3cccnc3)nc2n1-c1ccccc1	27.4% (inactive)	0.869% (active)	65.8% (inactive)	-11.7% (active)	-42.1% (active)	14.6% (inactive)	96.1% (inactive)	6.15% (active)	50% (inactive)	33% (inactive)
CCN1C(=S)N(c2ccccc2)C2NC(=S)N(/N=C/C=C/c3ccccc3OC)C21 (stereo not given)	7.01% (active)	8.73% (active)	54.1% (inactive)	10.5% (inactive)	26.3% (inactive)	54.5% (inactive)	13.7% (inactive)	-18.3% (active)	43.2% (inactive)	3.35% (active)
N#Cc1c(-c2ccccc2)cc(-c2ccccc2)n(CCCC(=O)Nc2ccccc2N)c1=O	87.4% (inactive)	20.2% (inactive)	47.4% (inactive)	69.9% (inactive)	55.8% (inactive)	59.5% (inactive)	35.1% (inactive)	52.5% (inactive)	78.2% (inactive)	39.8% (inactive)
Fc1cnccc1C1CC(c2ccc(N3CCNCC3)cc2)=NN1 (stereo not given)	107% (inactive)	77.9% (inactive)	93.4% (inactive)	84.6% (inactive)	105% (inactive)	107% (inactive)	98% (inactive)	104% (inactive)	83.1% (inactive)	95.9% (inactive)
Nc1nc2ccc(-c3nc4ccc5[nH]ncc5c4c4c3CCCC4)cc2s1	111% (inactive)	94.9% (inactive)	94.5% (inactive)	106% (inactive)	109% (inactive)	98.8% (inactive)	108% (inactive)	106% (inactive)	88.1% (inactive)	101% (inactive)
c1csc(-c2ccc(CNc3c4ccccc4nc4ccccc34)cc2)c1	61.7% (inactive)	-39.9% (active)	-82% (active)	38.3% (inactive)	-14.3% (active)	62.9% (inactive)	15.8% (inactive)	12.5% (inactive)	-37.4% (active)	-74.4% (active)
Fc1cc2c(cc1Cl)N(c1ncnc3ccc(-c4ccc5n[nH]nc5c4)cc13)CC2	67.1% (inactive)	88.2% (inactive)	88.8% (inactive)	72.8% (inactive)	78.7% (inactive)	69.5% (inactive)	91.7% (inactive)	78.9% (inactive)	96% (inactive)	94.8% (inactive)
